This excerpt belongs to a sample that is enriched for hits.
TDP1 cell CPT: DT40-hTDP1 cell growth loss with CPT. hit rate 12% among 420,000. Potency, µM (titrated, usually from 46.2 µM), for the others: at the highest dose activity change, negative = growth inhibition, usual class: inhibitors. chicken DT40 Tdp1-/-;hTDP1 cells + 20 nM CPT, ATP luminescence, 48 h; further: potency means the concentration at half of the fitted maximal effect; nearly all actives have a fitted effect of over 55% in size
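Chicken DT40 Tdp1-/- cells stably complemented with human TDP1 were seeded at 400 cells/well in medium containing 20 nM camptothecin, exposed to pin-transferred compounds, and grown at 37 °C for at least 48 hr. Viability was read as ATP luminescence.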
HT1080NT lethal: kills 2HG-producing HT-1080-NT fibrosarcoma cells | hit rate 1.6% among 360,000 | Potency, µM (titrated, usually from 46.1 µM), for inactives: at the highest dose activity, negative = less viability, hits mostly cytotoxic | HT-1080-NT fibrosarcoma viability, CellTiter-Glo ATP luminescence, 48 h;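 further: NT is the 2HG producing partner of a matched IDH1 knockdown line; potency means the concentration at half of the fitted maximal effect; 0% = DMSO-treated cells and -100% = media-only wells without cells; nearly all actives have a fitted effect of over 55% in size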
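Viability by CellTiter-Glo luminescence after 48 h compound exposure at 37C of HT-1080-NT cells (750/well, RPMI, 5% FBS). % activity scaled between DMSO wells and medium-only wells, then curve-fitted and categorized by curve class.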
IL1B secr inh: inflammasome signaling inhibition, IL-1 beta readout; hit rate 4.7% among 360,000; activity change, % at 57.5 µM; THP-1 LPS/ATP IL-1B secretion, AlphaLISA, 16 h; stronger effect = lower value; in the data active means activity change below about -50%; inconclusive means mostly about -30% to -49%
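Secreted IL-1B measured by AlphaLISA bead assay after 16 h compound exposure of THP-1 cells; compounds (final up to 57.5 uM) added 1 h before LPS (250 ng/mL) and ATP (1.25 mM) stimulation; lower signal means less secretion.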
12-LOX inh: ALOX12 (human) lipoxygenase inhibition | Potency, µM (highest dose often 108 µM), for the others: top-dose activity change, negative = inhibition, usual class: inhibitors | purified 12hLO, xylenol orange hydroperoxide absorbance | hit rate 1.1% among 580,000; further: potency means the concentration at half of the fitted maximal effect
Target sequence (P18054 whole entry, looked up): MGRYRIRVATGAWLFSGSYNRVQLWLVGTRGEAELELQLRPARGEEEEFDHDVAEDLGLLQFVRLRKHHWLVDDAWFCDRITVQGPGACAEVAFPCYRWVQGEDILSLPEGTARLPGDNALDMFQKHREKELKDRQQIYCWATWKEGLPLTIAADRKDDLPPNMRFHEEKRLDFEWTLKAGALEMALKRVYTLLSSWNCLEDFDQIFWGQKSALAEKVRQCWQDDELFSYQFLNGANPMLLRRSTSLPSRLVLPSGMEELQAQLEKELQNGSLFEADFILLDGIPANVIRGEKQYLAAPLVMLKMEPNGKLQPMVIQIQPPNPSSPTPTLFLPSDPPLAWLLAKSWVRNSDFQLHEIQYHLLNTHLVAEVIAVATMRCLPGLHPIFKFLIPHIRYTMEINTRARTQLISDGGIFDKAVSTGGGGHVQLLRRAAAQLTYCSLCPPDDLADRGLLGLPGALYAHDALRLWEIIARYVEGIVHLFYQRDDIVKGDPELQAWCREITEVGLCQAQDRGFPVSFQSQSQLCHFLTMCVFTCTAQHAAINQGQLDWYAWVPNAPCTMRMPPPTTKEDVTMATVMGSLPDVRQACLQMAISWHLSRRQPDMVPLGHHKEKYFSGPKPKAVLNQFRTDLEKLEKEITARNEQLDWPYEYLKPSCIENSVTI
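Purified human 12hLO at 150 nM in 25 mM Hepes, 0.01% Triton X-100, pH 7.0, preincubated 15 min at room temperature with compound. Reaction started with 40 uM arachidonic acid, 30 min at room temperature. Hydroperoxide measured by Fe-xylenol orange, 573/405 nm absorbance ratio.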
DT40 TDP1 no CPT: qHTS for Inhibitors of human tyrosyl-DNA phosphodiesterase 1 (TDP1): qHTS in cells in absence of CPT. AID 686978, 2013. DT40 Tdp1-/- hTDP1 cells, no CPT, ATP luminescence, 48 h. Potency, µM (top dose mostly 46.2 µM), for the others: top-dose activity change, negative = growth inhibition, actives largely listed as inhibitors. hit rate 15% among 420,000; further: potency means the concentration at half of the fitted maximal effect; nearly all actives have a fitted effect of over 55% in size
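Chicken DT40 Tdp1-/- cells complemented with human TDP1, screened without camptothecin (DMSO vehicle only), 400 cells/well. Compounds pin-transferred, cells incubated at 37 °C for at least 48 hr. Growth read as ATP-dependent luminescence (CellTiter-Glo, 30 min at RT).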
HT1080 IDH1KD tx: HT-1080 IDH1 knockdown cell toxicity (counter line). HT-1080 IDH1 knockdown viability, ATP luminescence, 48 h. Potency, µM (series often up to 46.1 µM), inactives show top-dose activity, negative = toxicity, actives largely listed as cytotoxic. hit rate 2% among 360,000. AID 686971;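 further: potency means the concentration at half of the fitted maximal effect; 0% = DMSO wells and -100% = cell-free medium wells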
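Cytotoxicity counter-line: IDH1KD HT-1080, 48 h, CellTiter-Glo. Curves classed by r2, magnitude and activity.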
An asterisk follows results filed as active; i = inactive; ? = inconclusive; . = no result given; [ ] = another dose, or the depositor's remark. Unless noted, the call rests on the fitted dose curve; in most records, active means well fitted curve in the direction sought with a large enough effect; inconclusive means small, poorly fitted or top-dose-only effect, or another doubt; inactive means no such curve, though single readings can be large; an effect the other way counts as inactive or inconclusive. Unless noted, on the % scale 0 is the no-effect control and ±100 the full control effect.

SMILES	TDP1 cell CPT	HT1080NT lethal	IL1B secr inh	12-LOX inh	DT40 TDP1 no CPT	HT1080 IDH1KD tx
Cc1ccc(C)c(S(=O)(=O)N2CCN(C(=O)CCc3ncc(-c4ccc(F)cc4)o3)CC2)c1	.	.	.	-34.9%	.	.
O=C(COc1ccc(-n2cnnn2)cc1)NC1CC1	.	.	.	0.5%	.	.
COc1ccc(OC)c(CN2CCN(C(=O)c3cc(S(=O)(=O)Nc4ccccc4OC)ccc3C)CC2)c1	?	-1.0%	i	1.6%	?	-13.3%
Cc1noc(C)c1C(=O)N1CCCN(S(=O)(=O)c2ccccc2)CCC(=O)NCC1	.	.	.	25.8%	.	.
COc1cccc(CC2(CO)CCCN(Cc3c(C)cc(C)cc3-n3cccn3)C2)c1 (stereo unspecified)	20.6µM*	?	-9.9	-24.0%	14.6µM*	?
COc1ccc(CNC(=O)c2nc(SC(C)C)ncc2Cl)cc1	29.1µM*	.	.	?	23.1µM*	.
CCOc1ccc(/C=C2\SC(N3CCc4ccccc4C3)=NC2=O)cc1	29.1µM*	?	-54.5*	-21.7%	20.6µM*	-22.5%
Cc1cnc(CNc2nc(-c3ccc4c(c3)OCO4)nc3ccccc23)cn1	-20.2%	.	.	-29.5%	-18.9%	.
Nc1nonc1-c1nc2ccccc2n1Cc1ccc(Cl)cc1	9.6%	-1.6%	5.8	?	-18.1%	7.4%
COc1cc(/C=C(/C#N)c2nc3ccccc3[nH]2)ccc1OC(F)F	.	.	.	14.9%	.	.
C=CCN(C)Cc1cccc(OC)c1OC	.	.	.	7.1%	.	.
COc1cccc(CC2(CO)CCCN(Cc3ccc(CO)o3)C2)c1 (stereo unspecified)	-15.1%	0.6%	19.8	-4.8%	-3.3%	1.1%
COc1ccc(C(=O)Nc2ccccc2C(=O)Nc2cccc(C)n2)cc1	-26.4%	-28.6%	-27.5	?	-17.5%	-5.7%
O=C(CCS(=O)(=O)c1ccc(Cl)cc1)N1CCN(c2ccc(F)cc2)CC1	14.6µM*	-2.7%	-20.9	-28.9%	18.4µM*	-2.1%
N#Cc1ccc(NC(=O)COC(=O)c2ccccc2Oc2ccccc2)cc1	.	.	.	-29.0%	.	.
O=c1[nH]c(N2CCN(c3ccccc3)CC2)nc2c1CCC2	-28.3%	12.9%	-2.9	-1.9%	?	13.7%
Cc1cc(Nc2ccccc2Cl)n2nc(-c3ccco3)nc2n1	?	.	.	10.6%	25.9µM*	.
CCc1nc2ccc(C(=O)NCC3CCCCC3)cn2c1N(CCC(C)C)CCN(C)C	18.4µM*	18.4µM*	18.2	4.6%	25.9µM*	16.4µM*
CCOc1ccc(-c2cc(C(=O)N/N=C(\C)c3cccnc3)c3ccccc3n2)c(OCC)c1	14.6µM*	-21.7%	24.1	319.2%	?	?
O=C(CSCC(=O)N1CCN(c2ccccc2)CC1)Nc1nc(-c2ccc(Cl)s2)cs1	?	-1.1%	-26.2	-7.0%	?	-3.5%
O=[N+]([O-])c1cccc(C=NNc2ccc3ccccc3n2)c1O	5.17µM*	-28.4%	83.8	?	5.8µM*	?
CCc1ccc(CN2CCN(C(=O)c3cccc(OC)c3OC)CC2)cc1	?	-11.5%	?	?	?	14.1µM*
O=C(Cn1nnc(-c2ccccc2)n1)N1CCC(c2nc3ccccc3s2)CC1	.	.	.	39.8µM*	.	.
COc1ccc(OC)c(S(=O)(=O)Nc2ccc3oc(C)c(C(C)=O)c3c2)c1	16.4µM*	-27.0%	22.5	-7.9%	14.6µM*	-27.9%
CCN1CCC2(CCC1=O)CN(Cc1nc3c(cnn3C)c(=O)[nH]1)CCN2C (stereo unspecified)	.	.	.	25.9%	.	.
SMILES	TDP1 cell CPT	HT1080NT lethal	IL1B secr inh	12-LOX inh	DT40 TDP1 no CPT	HT1080 IDH1KD tx
COc1ccc(C(=O)Cn2nnc(-c3ccccc3NC(=O)c3ccco3)n2)cc1	?	8.0%	-10.7	0.0%	8.2µM*	0.9%
CCc1ccc2[nH]c(=O)c(C3C(C#N)=C(N)Oc4c3ccc3cccnc43)cc2c1 (stereo unspecified)	11.6µM*	?	99.0	-29.7%	8.2µM*	?
COc1ccccc1CC(=O)N1CC[C@@H](NC(=O)c2cnccn2)[C@H](O)C1	.	.	.	8.0%	.	.
c1ccc(NC2=NCCCCS2)cc1	-25.5%	0.9%	12.4	0.0%	-4.4%	-4.6%
COc1ccc2c(c1)cc(C(=O)Nc1ccc(C)cc1C)n2C	.	.	.	0.8%	.	.
Cc1ccc(S(=O)(=O)N2CCC(c3nc4c(nnn4Cc4ccccc4)c(=O)[nH]3)CC2)cc1	?	?	-16.4	?	-27.6%	-11.2%
CC(=O)N(C1CC(C)C(C#N)(C#N)C1(C#N)C#N)N(C)C (stereo unspecified)	0.517µM*	-16.0%	-111.6*	-1.8%	0.581µM*	?
Cc1ccccc1OCCOC(=O)c1c(-c2ccccc2)noc1C	7.31µM*	7.31µM*	64.0	8.3%	18.4µM*	5.8µM*
Cc1ccc(N2C(=O)c3oc4ccccc4c(=O)c3C2c2cccc(O)c2)nc1 (stereo unspecified)	20.6µM*	-8.3%	-11.2	-2.7%[57.4 µM]	?	-6.6%
C/C(=C\c1ccccc1)C(=O)N1CCN(Cc2ccc3c(c2)OCO3)CC1	-19.9%	-21.6%	-68.8*	0.0%	-14.5%	-2.1%
O=C(CN1C(=O)c2cccc3cccc(c23)C1=O)N1CCN(Cc2ccc3c(c2)OCO3)CC1	20.6µM*	-3.3%	-6.4	-21.7%	18.4µM*	2.4%
CCc1nnc(NC(=O)c2ccc(S(=O)(=O)N3CCCC(C)C3)cc2)s1 (stereo unspecified)	7.1%	0.4%	15.5	15.0%	-15.8%	2.4%
COC(=O)c1cc(S(=O)(=O)N2CCC(c3cc(OC)ccc3OC)C2)c[nH]1 (stereo unspecified)	13µM*	-17.7%	-5.2	-6.4%	?	-13.3%
CCOc1ccccc1CNC(=O)Cn1ccc2cc(S(=O)(=O)N3CCCCCC3)ccc21	8.2µM*	0.0%	?	-26.6%	2.91µM*	-9.0%
O=C(CN1CCCC1)Nc1ccc(-c2nc3cc(NC(=O)CN4CCCC4)ccc3o2)cc1	18.4µM*	?	-55.9*	-8.5%	11.6µM*	?
CCOC(=O)N1CCC(NC(=O)c2cnn(-c3ccc(C)cc3C)c2C2CCN(C(=O)OC(C)(C)C)CC2)CC1	-27.0%	.	.	-25.2%	-24.2%	.
COCCOc1ccc(C(=O)N[C@@H]2CN(C(=O)Nc3cccc(OC)c3)CCC[C@H]2O)cc1	.	.	.	-12.1%	.	.
Cc1c(C(=O)Nc2cccc(C(F)(F)F)c2)oc2ccc(S(=O)(=O)N(C)C3CCCCC3)cc12	11.6µM*	.	.	0.0%	13µM*	.
COc1ccc2[nH]c3c(c2c1)CCN1C(=O)C(CC(=O)NCc2cccc(C(F)(F)F)c2)C[C@H](C(=O)N2CCCCC2)[C@@]31CCc1ccccc1 (stereo partly specified)	16.4µM*	2.2%	?	-35.0%	?	-0.2%
COc1ccccc1CNC(=O)c1oc2c(c1C)-c1nn(Cc3ccc(Cl)cc3)cc1CC2	16.4µM*	.	.	?	20.6µM*	.
N#CCCN(C(=O)CSc1nnnn1-c1ccccc1)c1ccc(F)cc1	.	.	.	12.2%	.	.

High-throughput results as filed in PubChem BioAssay.
